# Experimental data: publication PMC8384837, “Expanding the binding specificity for RNA recognition by a PUF domain”
# Numbering of substitutions follows the chain as printed.
# What was measured:
# Test in all cases: yeast three-hybrid, YBZ-1, SC-Leu-His + 0.5 mM 3-AT, 4 days
# Conditions in all cases: tags: N-Gal4 AD-HA kept; label: inside an RPR1-promoter hybrid RNA with tandem MS2 sites; ssRNA
# PUM1 PUF domain R1-GIR = PUM1 PUF domain R1-GIR (Homo sapiens, UniProt Q14671 828-1176, S863G;R864I;Q867R)
# How it was run: (§1)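 Repeat regions from input (SC-Leu) and selection (SC-Leu-His + 0.5 mM 3-AT) plates were PCR-amplified and Illumina-sequenced after four days of growth. The cells were strain YBZ-1 with a LexA–MS2 coat fusion and a HIS3 reporter, co-expressing Pumilio-1 PUF domain libraries and matching RNA elements from a centromeric plasmid. The interaction score is the log change in variant frequency from input to selection, taken in log2 with a pseudocount of 1 for absent variants.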
# PUM1 PUF domain R1-RCS = PUM1 PUF domain R1-RCS (Homo sapiens, UniProt Q14671 828-1176, S863R;R864C;Q867S)
# How it was run: as §1
# PUM1 PUF domain R5-FRR = PUM1 PUF domain R5-FRR (Homo sapiens, UniProt Q14671 828-1176, C1007F;Q1011R)
# How it was run: as §1
# PUM1 PUF domain R8-VWP = PUM1 PUF domain R8-VWP (Homo sapiens, UniProt Q14671 828-1176, N1122V;Y1123W;Q1126P)
# How it was run: as §1
# PUM1 PUF domain R4-TPG = PUM1 PUF domain R4-TPG (Homo sapiens, UniProt Q14671 828-1176, N971T;H972P;Q975G)
# How it was run: as §1
# PUM1 PUF domain R3-PWW = PUM1 PUF domain R3-PWW (Homo sapiens, UniProt Q14671 828-1176, C935P;R936W;Q939W)
# How it was run: as §1
# PUM1 PUF domain R5-RKS = PUM1 PUF domain R5-RKS (Homo sapiens, UniProt Q14671 828-1176, C1007R;R1008K;Q1011S)
# How it was run: as §1
# PUM1 PUF domain R4-SPW = PUM1 PUF domain R4-SPW (Homo sapiens, UniProt Q14671 828-1176, N971S;H972P;Q975W)
# How it was run: as §1
# PUM1 PUF domain R4-QPS = PUM1 PUF domain R4-QPS (Homo sapiens, UniProt Q14671 828-1176, N971Q;H972P;Q975S)
# How it was run: as §1
# PUM1 PUF domain R3-GWG = PUM1 PUF domain R3-GWG (Homo sapiens, UniProt Q14671 828-1176, C935G;R936W;Q939G)
# How it was run: as §1
# PUM1 PUF domain R6-NRI = target: T1, PUM1 PUF domain R6-NRI (Homo sapiens, UniProt Q14671 828-1176, Y1044R;Q1047I)
# T1 sequence: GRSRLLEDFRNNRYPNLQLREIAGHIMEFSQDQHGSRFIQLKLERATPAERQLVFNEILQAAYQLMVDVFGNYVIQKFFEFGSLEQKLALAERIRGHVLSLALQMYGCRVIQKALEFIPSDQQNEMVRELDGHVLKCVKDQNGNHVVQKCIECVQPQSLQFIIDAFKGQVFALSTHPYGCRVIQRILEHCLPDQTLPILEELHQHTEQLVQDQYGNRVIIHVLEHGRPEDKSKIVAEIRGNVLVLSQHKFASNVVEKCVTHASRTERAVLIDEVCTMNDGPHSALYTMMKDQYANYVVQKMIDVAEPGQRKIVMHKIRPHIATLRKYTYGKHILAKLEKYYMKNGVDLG
# How it was run: as §1
# PUM1 PUF domain R3-SRP = PUM1 PUF domain R3-SRP (Homo sapiens, UniProt Q14671 828-1176, C935S;Q939P)
# How it was run: as §1
# PUM1 PUF domain R1-KIM = PUM1 PUF domain R1-KIM (Homo sapiens, UniProt Q14671 828-1176, S863K;R864I;Q867M)
# How it was run: as §1
# PUM1 PUF domain R6-AFL = target: T2, PUM1 PUF domain R6-AFL (Homo sapiens, UniProt Q14671 828-1176, N1043A;Y1044F;Q1047L)
# T2 sequence: T1 sequence with N216A, R217F, I220L
# How it was run: as §1
# PUM1 PUF domain R5-HLY = PUM1 PUF domain R5-HLY (Homo sapiens, UniProt Q14671 828-1176, C1007H;R1008L;Q1011Y)
# How it was run: as §1
# PUM1 PUF domain R5-QMG = PUM1 PUF domain R5-QMG (Homo sapiens, UniProt Q14671 828-1176, C1007Q;R1008M;Q1011G)
# How it was run: as §1
# PUM1 PUF domain R7-GGK = PUM1 PUF domain R7-GGK (Homo sapiens, UniProt Q14671 828-1176, S1079G;N1080G;E1083K)
# How it was run: as §1
# PUM1 PUF domain R3-RAV = PUM1 PUF domain R3-RAV (Homo sapiens, UniProt Q14671 828-1176, C935R;R936A;Q939V)
# How it was run: as §1
# PUM1 PUF domain R3-RQR = PUM1 PUF domain R3-RQR (Homo sapiens, UniProt Q14671 828-1176, C935R;R936Q;Q939R)
# How it was run: as §1
# PUM1 PUF domain R4-AHP = PUM1 PUF domain R4-AHP (Homo sapiens, UniProt Q14671 828-1176, N971A;Q975P)
# How it was run: as §1
# Chain of PUM1 PUF domain R4-SPW (Q14671 828-1176 N971S/H972P/Q975W): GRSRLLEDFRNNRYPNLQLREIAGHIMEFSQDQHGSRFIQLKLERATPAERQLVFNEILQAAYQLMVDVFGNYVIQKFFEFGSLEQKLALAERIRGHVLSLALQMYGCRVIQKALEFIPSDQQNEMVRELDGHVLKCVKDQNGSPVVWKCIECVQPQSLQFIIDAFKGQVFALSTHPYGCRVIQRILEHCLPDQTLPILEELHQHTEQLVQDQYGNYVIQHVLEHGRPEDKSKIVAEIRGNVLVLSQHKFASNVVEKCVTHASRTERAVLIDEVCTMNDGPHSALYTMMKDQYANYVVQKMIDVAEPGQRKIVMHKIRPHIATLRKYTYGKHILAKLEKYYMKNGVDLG
# Chain of PUM1 PUF domain R1-RCS (Q14671 828-1176 S863R/R864C/Q867S): as the sequence (Q14671 828-1176 N971S/H972P/Q975W) above, with S36R, R37C, Q40S, S144N, P145H, W148Q counted along it
# Chain of PUM1 PUF domain R3-GWG (Q14671 828-1176 C935G/R936W/Q939G): as the sequence (Q14671 828-1176 N971S/H972P/Q975W) above, with C108G, R109W, Q112G, S144N, P145H, W148Q counted along it
# Chain of PUM1 PUF domain R4-TPG (Q14671 828-1176 N971T/H972P/Q975G): as the sequence (Q14671 828-1176 N971S/H972P/Q975W) above, with S144T, W148G counted along it
# Chain of PUM1 PUF domain R5-FRR (Q14671 828-1176 C1007F/Q1011R): as the sequence (Q14671 828-1176 N971S/H972P/Q975W) above, with S144N, P145H, W148Q, C180F, Q184R counted along it
sequence,measurement,setting,value
GGCUAGAACUAGUGGAUCCCCCGGCGCCCGGCGGCUCGAGCCCGGGUAAGUGUAAAUCGUCUGCAUGCCGCCGGGCGCCAUGCCUGCAGGUCGACUCUAGAAAACAUG,binding signal,PUM1 PUF domain R1-GIR,4.44 log2 enrichment (interaction score)
same,binding signal,PUM1 PUF domain R1-RCS,3.49 log2 enrichment (interaction score)
GGCUAGAACUAGUGGAUCCCCCGGCGCCCGGCGGCUCGAGCCCGGGUAAGUGUUAAUAGUCUGCAUGCCGCCGGGCGCCAUGCCUGCAGGUCGACUCUAGAAAACAUG,binding signal,PUM1 PUF domain R5-FRR,3.38 log2 enrichment (interaction score)
GGCUAGAACUAGUGGAUCCCCCGGCGCCCGGCGGCUCGAGCCCGGGUAAGUGUAAAUAGUCUGCAUGCCGCCGGGCGCCAUGCCUGCAGGUCGACUCUAGAAAACAUG,binding signal,PUM1 PUF domain R8-VWP,1.71 log2 enrichment (interaction score)
same,binding signal,PUM1 PUF domain R4-TPG,3.31 log2 enrichment (interaction score)
same,binding signal,PUM1 PUF domain R3-PWW,2.43 log2 enrichment (interaction score)
same,binding signal,PUM1 PUF domain R5-RKS,0.56 log2 enrichment (interaction score)
same,binding signal,PUM1 PUF domain R5-FRR,1.31 log2 enrichment (interaction score)
same,binding signal,PUM1 PUF domain R4-SPW,3.13 log2 enrichment (interaction score)
same,binding signal,PUM1 PUF domain R4-QPS,1.44 log2 enrichment (interaction score)
same,binding signal,PUM1 PUF domain R3-GWG,4.07 log2 enrichment (interaction score)
same,binding signal,PUM1 PUF domain R6-NRI,4.34 log2 enrichment (interaction score)
same,binding signal,PUM1 PUF domain R3-SRP,5.42 log2 enrichment (interaction score)
GGCUAGAACUAGUGGAUCCCCCGGCGCCCGGCGGCUCGAGCCCGGGUAAGUGUAAAUUGUCUGCAUGCCGCCGGGCGCCAUGCCUGCAGGUCGACUCUAGAAAACAUG,binding signal,PUM1 PUF domain R1-GIR,3.23 log2 enrichment (interaction score)
same,binding signal,PUM1 PUF domain R1-RCS,3.23 log2 enrichment (interaction score)
same,binding signal,PUM1 PUF domain R1-KIM,3.49 log2 enrichment (interaction score)
GGCUAGAACUAGUGGAUCCCCCGGCGCCCGGCGGCUCGAGCCCGGGUAAGUGAAAAUAGUCUGCAUGCCGCCGGGCGCCAUGCCUGCAGGUCGACUCUAGAAAACAUG,binding signal,PUM1 PUF domain R6-AFL,4.25 log2 enrichment (interaction score)
same,binding signal,PUM1 PUF domain R6-NRI,2.1 log2 enrichment (interaction score)
GGCUAGAACUAGUGGAUCCCCCGGCGCCCGGCGGCUCGAGCCCGGGUAAGUGUAAAUGGUCUGCAUGCCGCCGGGCGCCAUGCCUGCAGGUCGACUCUAGAAAACAUG,binding signal,PUM1 PUF domain R1-RCS,1.75 log2 enrichment (interaction score)
GGCUAGAACUAGUGGAUCCCCCGGCGCCCGGCGGCUCGAGCCCGGGUAAGUGUCAAUAGUCUGCAUGCCGCCGGGCGCCAUGCCUGCAGGUCGACUCUAGAAAACAUG,binding signal,PUM1 PUF domain R5-RKS,3.2 log2 enrichment (interaction score)
same,binding signal,PUM1 PUF domain R5-FRR,4.1 log2 enrichment (interaction score)
same,binding signal,PUM1 PUF domain R5-HLY,3.47 log2 enrichment (interaction score)
GGCUAGAACUAGUGGAUCCCCCGGCGCCCGGCGGCUCGAGCCCGGGUAAGUGUGAAUAGUCUGCAUGCCGCCGGGCGCCAUGCCUGCAGGUCGACUCUAGAAAACAUG,binding signal,PUM1 PUF domain R5-QMG,2.26 log2 enrichment (interaction score)
GGCUAGAACUAGUGGAUCCCCCGGCGCCCGGCGGCUCGAGCCCGGGUAAGUUUAAAUAGUCUGCAUGCCGCCGGGCGCCAUGCCUGCAGGUCGACUCUAGAAAACAUG,binding signal,PUM1 PUF domain R7-GGK,3.4 log2 enrichment (interaction score)
GGCUAGAACUAGUGGAUCCCCCGGCGCCCGGCGGCUCGAGCCCGGGUAAGUGUAAUUAGUCUGCAUGCCGCCGGGCGCCAUGCCUGCAGGUCGACUCUAGAAAACAUG,binding signal,PUM1 PUF domain R3-RAV,3.5 log2 enrichment (interaction score)
same,binding signal,PUM1 PUF domain R3-GWG,1.55 log2 enrichment (interaction score)
same,binding signal,PUM1 PUF domain R3-RQR,3.88 log2 enrichment (interaction score)
same,binding signal,PUM1 PUF domain R3-SRP,1.56 log2 enrichment (interaction score)
GGCUAGAACUAGUGGAUCCCCCGGCGCCCGGCGGCUCGAGCCCGGGUAAGCGUAAAUAGUCUGCAUGCCGCCGGGCGCCAUGCCUGCAGGUCGACUCUAGAAAACAUG,binding signal,PUM1 PUF domain R8-VWP,3.01 log2 enrichment (interaction score)
GGCUAGAACUAGUGGAUCCCCCGGCGCCCGGCGGCUCGAGCCCGGGUAAGUGUACAUAGUCUGCAUGCCGCCGGGCGCCAUGCCUGCAGGUCGACUCUAGAAAACAUG,binding signal,PUM1 PUF domain R4-TPG,3.87 log2 enrichment (interaction score)
same,binding signal,PUM1 PUF domain R4-SPW,0.34 log2 enrichment (interaction score)
same,binding signal,PUM1 PUF domain R4-AHP,4.93 log2 enrichment (interaction score)
GGCUAGAACUAGUGGAUCCCCCGGCGCCCGGCGGCUCGAGCCCGGGUAAGUGUAAGUAGUCUGCAUGCCGCCGGGCGCCAUGCCUGCAGGUCGACUCUAGAAAACAUG,binding signal,PUM1 PUF domain R3-GWG,3.17 log2 enrichment (interaction score)
GGCUAGAACUAGUGGAUCCCCCGGCGCCCGGCGGCUCGAGCCCGGGUAAGUGUAUAUAGUCUGCAUGCCGCCGGGCGCCAUGCCUGCAGGUCGACUCUAGAAAACAUG,binding signal,PUM1 PUF domain R4-TPG,4.15 log2 enrichment (interaction score)
same,binding signal,PUM1 PUF domain R4-SPW,2.59 log2 enrichment (interaction score)
same,binding signal,PUM1 PUF domain R4-QPS,3.86 log2 enrichment (interaction score)
